From PubChem
Smad3 inh: Smad3 (human) transcription factor binding inhibition; actives 0.29% (n = 88,000); AID 630; TR-FRET Smad3/Dy647-FoxH1 peptide binding, europium anti-His; inhibition, % at 25 µM; P84022;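 active means compounds that reduce the energy-transfer binding signal between the protein and its labelled peptide by more than half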;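 further: 0% = Smad3 plus labelled peptide maximal FRET and 100% = peptide-only background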
ERa SRC1 pot: enhances coactivator binding to human estrogen receptor alpha; actives 1.3% (n = 86,000); AID 639; TR-FRET ERalpha-LBD/SRC-Cy5 coactivator binding, 2 h; 100 = basal binding, no effect; coactivator binding (% of control), % at 25.6 µM; P03372; in the data active means activity above about 200%;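 further: binding measured in presence of low estradiol as agonist stimulus; 0% = peptide alone without receptor and 100% = receptor with peptide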
ERb SRC1 inh: ER-beta (human) coactivator binding inhibition | Q92731 | TR-FRET ER-beta LBD / SRC1-Cy5 peptide binding; receptor agonist-loaded with 1 µM estradiol | inhibition, % at 25.6 µM | actives 1.3% (n = 86,000);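 active means compounds whose percent inhibition of the receptor-coactivator binding signal exceeds about 50% in the single-dose screen, limit read from the data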;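 further: 0% = receptor plus peptide wells without compound and 100% = peptide-only wells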
Target sequence (Q92731 whole entry, looked up, the tested form may be a part): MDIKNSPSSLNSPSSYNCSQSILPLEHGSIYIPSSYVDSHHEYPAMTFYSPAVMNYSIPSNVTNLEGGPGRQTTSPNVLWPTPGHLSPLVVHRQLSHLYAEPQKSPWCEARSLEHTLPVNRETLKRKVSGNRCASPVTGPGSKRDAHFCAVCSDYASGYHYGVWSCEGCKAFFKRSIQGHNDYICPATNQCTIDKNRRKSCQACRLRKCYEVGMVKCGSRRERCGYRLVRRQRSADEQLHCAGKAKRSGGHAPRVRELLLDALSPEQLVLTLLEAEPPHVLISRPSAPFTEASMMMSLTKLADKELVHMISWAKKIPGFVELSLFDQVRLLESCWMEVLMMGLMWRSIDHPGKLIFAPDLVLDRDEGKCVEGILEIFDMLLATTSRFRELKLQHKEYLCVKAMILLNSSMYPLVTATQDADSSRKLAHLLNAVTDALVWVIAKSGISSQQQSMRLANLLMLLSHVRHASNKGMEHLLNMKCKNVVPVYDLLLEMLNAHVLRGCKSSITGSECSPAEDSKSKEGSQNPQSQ
FAK blocker: blocks human focal adhesion kinase activity | Q05397 | biochemical FAK kinase activity assay | inhibition, %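 (tested at 7 µM)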 | actives 0.84% (n = 97,000) | AID 727; in the data active means inhibition above about 19%;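 further: 0% = DMSO and 100% = reference compound high control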
ERa coact inh: blocks coactivator binding to human estrogen receptor alpha; actives 1.7% (n = 86,000); P03372; AID 629; inhibition, % at 25.6 µM; TR-FRET ER-alpha LBD / SRC-1 peptide, estradiol-bound; in the data active means inhibition above about 50%;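 further: 0% = receptor plus peptide control and 100% = peptide only without receptor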
* hit, by the source's call; [ ] = another dose, or the depositor's remark. This is a sample that favours compounds with a hit; in the whole collection about 3.3% have one here.

`O=C(Nc1ccc(N2CCN(c3ccc(O)cc3)CC2)cc1)Oc1ccccc1` gave Smad3 inh 6.9, ERa SRC1 pot 30.2, ERb SRC1 inh 57.2*[fluorescence artefact?], FAK blocker 6.7 and ERa coact inh 94.6*[fluorescence artefact?].
N[C@@](CCc1ccccc1)(C(=O)O)c1ccccc1 was read as Smad3 inh 3.0.
For CCN1C(=O)/C(=C2/C=Cc3ccccc3N2C)OC1=S the results were Smad3 inh 7.8, ERa SRC1 pot 95.7, ERb SRC1 inh 62.5*[fluorescence artefact?], FAK blocker -1.6 and ERa coact inh 65.8*[fluorescence artefact?].
Cc1cccc(OCC(=O)Nc2ccc(N3CCN(C(=O)c4ccco4)CC3)cc2)c1 was read as FAK blocker 6.4.
Screening Cc1ccc(-n2nnnc2SCC(=O)c2c(N)n(CC(C)C)c(=O)n(C)c2=O)cc1 returned Smad3 inh 2.6, ERa SRC1 pot 242.1*, ERb SRC1 inh -6.4, FAK blocker -0.8 and ERa coact inh -7.6.
Screening COc1cc2[nH]c3c(N4CCN(c5ccccn5)CC4)ncnc3c2cc1OC returned Smad3 inh 16.3, ERa SRC1 pot 675.8*[fluorescence artefact?], ERb SRC1 inh 6.2, FAK blocker 12.6 and ERa coact inh -1.4.
Screening Cc1cc(C)c2cc3c(N)c(C(=O)N4CCc5ccccc5C4)sc3nc2c1 returned FAK blocker 1.9.
`Cc1cc2ccccc2n1CCNC(=O)Cc1cccc2ccccc12` gave Smad3 inh 4.4, ERa SRC1 pot 211.7*, ERb SRC1 inh 5.3, FAK blocker 1.2 and ERa coact inh -0.3.
For O=C1c2ccccc2C(=O)c2c1ccc(C(=O)O)c2-c1ccc2ccccc2c1 the results were Smad3 inh 10.0.
`COCCNS(=O)(=O)c1ccc(C2CNC(=O)C2)cc1` (stereo not given) gave Smad3 inh 6.0, ERa SRC1 pot 103.2, ERb SRC1 inh -13.9, FAK blocker 1.2 and ERa coact inh -2.3.
CCCOC(=O)c1sc2nc3c(cc2c1N)C(=O)CCC3 was read as Smad3 inh 5.7, ERa SRC1 pot 126.9, ERb SRC1 inh 17.4, FAK blocker 6.0 and ERa coact inh 17.3.
Cc1nc2ccccc2nc(C)c1=NO was read as Smad3 inh 13.2, ERa SRC1 pot 103.0, ERb SRC1 inh -5.2, FAK blocker -0.1 and ERa coact inh -2.1.
For CCn1c(=NC(=O)c2ccc(S(=O)(=O)N3CCOCC3)cc2)sc2cccc(OC)c21 the results were Smad3 inh 0.9, ERa SRC1 pot 260.6*[fluorescence artefact?], ERb SRC1 inh 39.6, FAK blocker 4.1 and ERa coact inh 29.7.
CC1CCCCN1S(=O)(=O)c1ccc2c(c1)oc(=O)n2CC(=O)O (stereo not given) was read as Smad3 inh -3.6, ERa SRC1 pot 80.8, ERb SRC1 inh 11.2, FAK blocker -5.6 and ERa coact inh -2.1.
CCc1nnc2sc(-c3ccc(NC(=O)CSc4ccc(Cl)cc4)cc3)nn12 was read as Smad3 inh -136.2, ERa SRC1 pot 225.1*[fluorescence artefact?], ERb SRC1 inh -2.3, FAK blocker 1.0 and ERa coact inh 30.6.
CCOC(=O)c1cnn(-c2nc(SC)nc3sc4c(c23)CCC4)c1N was read as Smad3 inh 13.6, ERa SRC1 pot 61.5, ERb SRC1 inh 60.2*, FAK blocker 7.3 and ERa coact inh 74.8*[fluorescence artefact?].
COc1ccc(OC)c(/C=N/c2oc(-c3ccco3)c(-c3ccco3)c2C#N)c1 was read as Smad3 inh 15.3, ERa SRC1 pot 41.2, ERb SRC1 inh 72.7*, FAK blocker 14.8 and ERa coact inh 62.1*.
`C=C(C)CNCCN` gave Smad3 inh -12.1.
For O=C(Nc1ccc2oc(-c3cccc(F)c3)nc2c1)c1ccccc1F the results were Smad3 inh -28.3, ERa SRC1 pot 222.9*[fluorescence artefact?], ERb SRC1 inh 6.7, FAK blocker -4.9 and ERa coact inh 11.1.
O=C(NCCn1ccc2ccccc21)c1ccc(S(=O)(=O)N2CCCCC2)cc1 was read as Smad3 inh 59.0*, ERa SRC1 pot 109.7, ERb SRC1 inh 34.8 and ERa coact inh -7.9.
COc1ccc(N(CC(=O)NCc2ccco2)S(C)(=O)=O)cc1OC was read as Smad3 inh -11.2, ERa SRC1 pot 106.6, ERb SRC1 inh -0.2, FAK blocker -1.7 and ERa coact inh -4.8.
`NC(=S)SCCC(=O)O` gave Smad3 inh 10.5.
Screening CN(C)CC/C=C1/c2ccccc2Sc2c(O)cc(Cl)cc21 returned Smad3 inh 3.3, ERa SRC1 pot 90.5, ERb SRC1 inh -10.1, FAK blocker 40.2* and ERa coact inh -2.1.
`O=C(/C=C/c1ccccc1Cl)NC(=S)Nc1ccccc1C(=O)NC1CCCCC1` gave FAK blocker -2.7.
For COc1cc(OC)cc(-n2c3nc4ccccc4nc3c3c(=O)n(CC4CCCO4)cnc32)c1 (stereo not given) the results were Smad3 inh 24.9, ERa SRC1 pot 124.3, ERb SRC1 inh 47.9 and ERa coact inh 57.4*[fluorescence artefact?].
For Clc1ccc2nc(N3CCNCC3)nc(-c3ccccc3)c2c1 the results were Smad3 inh -8.8, ERa SRC1 pot 68.2, ERb SRC1 inh 3.0, FAK blocker 5.2 and ERa coact inh 6.5.
`Cn1c(=O)c2[nH]c(CCCCC(=O)O)nc2n(C)c1=O` gave Smad3 inh 1.9.
`CCCN1CCN(CCCNC(=O)c2cc3c(=O)n(C)c4ccccc4c3n2C)CC1` gave Smad3 inh -3.5, ERa SRC1 pot 145.7, ERb SRC1 inh -9.9, FAK blocker 0.9 and ERa coact inh -1.8.
For Cc1oc(-c2ccc(F)cc2)cc1-c1nn2c(-c3ccoc3C)nnc2s1 the results were Smad3 inh 0.3, ERa SRC1 pot 67.1, ERb SRC1 inh 62.5* and ERa coact inh 78.6*[fluorescence artefact?].
CC(Oc1ccc(Cl)cc1Cl)C(=O)Nc1ccc2oc(-c3ccncc3)nc2c1 (stereo not given) was read as Smad3 inh 6.5, ERa SRC1 pot 327.0*, ERb SRC1 inh 40.8, FAK blocker 1.8 and ERa coact inh 25.5.
Screening COc1ccc(OCCC(=O)OCC(=O)NCc2ccco2)cc1 returned Smad3 inh 1.7, ERa SRC1 pot 232.6*[fluorescence artefact?], ERb SRC1 inh 49.6 and ERa coact inh 81.2*.
`CCN1CCN(C(=O)c2cc3c(=O)oc4ccc(C)cc4c3s2)CC1` gave Smad3 inh 6.3, ERa SRC1 pot 118.1, ERb SRC1 inh -1.2 and ERa coact inh -0.4.
`Cc1ccc(C(=O)N(c2c(C)n(C)n(-c3ccccc3)c2=O)C(C)C)cc1` gave Smad3 inh 9.5, ERa SRC1 pot 100.5, ERb SRC1 inh -5.2, FAK blocker 1.5 and ERa coact inh 19.7.
For O=C(COc1ccc(F)cc1)Nc1ccc(-n2cnnn2)cc1 the results were Smad3 inh -5.7, ERa SRC1 pot 123.8, ERb SRC1 inh 0.3, FAK blocker 1.9 and ERa coact inh -1.3.
For COc1ccc(OC)c2[nH]c(=O)c(CCNC(=O)CC(C)C)cc12 the results were Smad3 inh 11.8, ERa SRC1 pot 116.4, ERb SRC1 inh 3.0, FAK blocker 7.8 and ERa coact inh -5.2.
Cc1ccc(-n2c(SCC3CCCCO3)nnc2-c2ccco2)cc1 (stereo not given) was read as Smad3 inh 3.3, ERa SRC1 pot 100.9, ERb SRC1 inh -4.1, FAK blocker -1.8 and ERa coact inh -0.4.
For Cn1c(=O)c2c(ncn2CN2CCN(Cn3cnc4c3c(=O)n(C)c(=O)n4C)CC2)n(C)c1=O the results were Smad3 inh 97.6*.
